Read-out in assay [1]: Tumor necrosis factor receptor superfamily member 6 (Homo sapiens) (UniProt P25445)
In words: LTEA_HepaRG_FAS: Life Technologies and Expression Analysis (LTEA) Assay for Fas cell surface death receptor (FAS) using HepaRG (AID 2283447). Particulars: mRNA level, 48 h; actives raise or lower the signal. A digest of the protocol:
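Differentiated human HepaRG cells, pre-cultured 48 h, were exposed in duplicate for 48 h to 8-point half-log concentrations (top 100 uM, 0.5% DMSO) in serum-free induction medium; FAS mRNA measured by qRT-PCR, normalized to ACTB/GAPDH/POLR2A, bidirectional fit versus DMSO.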

Read-out in assay [2]: Fatty acid synthase (Homo sapiens) (UniProt P49327)
The assay is described as follows: LTEA_HepaRG_FASN: Life Technologies and Expression Analysis (LTEA) Assay for Fatty Acid Synthase (FASN) using HepaRG (AID 2283448). The conditions noted are these: mRNA level, 48 h; actives raise or lower the signal. The method in brief: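 Transcript-level assay: HepaRG liver cells are treated for 48 h across an eight-point range topping at 100 uM, and FASN mRNA, normalized to three housekeeping genes, is compared with DMSO controls in both directions.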

Read-out in assay [3]: Cyclin D2 (CCND2), CCND2 (gene 894)
In words: LTEA_HepaRG_CCND2: Life Technologies and Expression Analysis (LTEA) Assay for Cyclin D2 (CCND2) using HepaRG (AID 2283449).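 Further: CCND2 transcript measured by TaqMan qRT-PCR and normalised to three housekeeping genes.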 The conditions noted are these: mRNA level, 48 h; actives raise or lower the signal. A digest of the protocol: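 Differentiated human HepaRG cells were exposed for 48 h in serum-free induction medium to eight half-log concentrations topping at 100 uM (0.5% DMSO vehicle). CCND2 mRNA was quantified by TaqMan qRT-PCR, normalised to ACTB, GAPDH and POLR2A, and fitted bidirectionally against DMSO.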

Read-out in assay [4]: Cyclin Dependent Kinase Inhibitor 1A (CDKN1A), CDKN1A (gene 1026)
The assay is described as follows: LTEA_HepaRG_CDKN1A: Life Technologies and Expression Analysis (LTEA) Assay for Cyclin Dependent Kinase Inhibitor 1A (CDKN1A) using HepaRG (AID 2283450). Particulars: mRNA level, 48 h; actives raise or lower the signal. A digest of the protocol:
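HepaRG, 48 h dosing, 8-pt half-log series from 100 uM top, 0.5% DMSO vehicle, duplicates. Readout: TaqMan qRT-PCR of CDKN1A transcript, housekeeping-normalized (ACTB, GAPDH, POLR2A). Up/down curve fit relative to DMSO.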

Read-out in assay [5]: catalase (CAT), CAT (gene 847)
In words: LTEA_HepaRG_CAT: Life Technologies and Expression Analysis (LTEA) Assay for catalase (CAT) using HepaRG (AID 2283452). The conditions noted are these: mRNA level, 48 h; actives raise or lower the signal. A digest of the protocol:
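Differentiated HepaRG cells in serum-free induction medium were dosed 48 h in duplicate, eight half-log concentrations from 100 uM in 0.5% DMSO. Transcript measured by TaqMan qRT-PCR, normalised to ACTB/GAPDH/POLR2A, fitted bidirectionally against DMSO.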

Read-out in assay [6]: flavin-containing dimethylaniline monooxygenases 3 (FMO3), FMO3 (gene 2328)
The assay is described as follows: LTEA_HepaRG_FMO3: Life Technologies and Expression Analysis (LTEA) Assay for flavin-containing dimethylaniline monooxygenases 3 (FMO3) using HepaRG (AID 2283453). Particulars: mRNA level, 48 h; actives raise or lower the signal. The method in brief: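 HepaRG, 48 h exposure, 8-pt half-log series from 100 uM, 0.5% DMSO vehicle, duplicates; FMO3 transcript by Fluidigm TaqMan qRT-PCR, housekeeping-normalized; gain/loss fit vs DMSO.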

Read-out in assay [7]: Cytochrome P450 (CYP1A1), CYP1A1 (gene 1543)
The assay is described as follows: LTEA_HepaRG_CYP1A1: Life Technologies and Expression Analysis (LTEA) Assay for Cytochrome P450 (CYP1A1) using HepaRG (AID 2283454). Particulars: mRNA level, 48 h; actives raise or lower the signal. The method in brief:
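qRT-PCR read-out: CYP1A1 transcript normalized to three housekeeping genes, fitted bidirectionally against 0.5% DMSO vehicle baseline. Human HepaRG cells, 48 h chemical exposure, 8-point half-log series topping at 100 uM.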

Read-out in assay [8]: CFLAR gene, CFLAR (gene 8837)
The assay is described as follows: LTEA_HepaRG_CFLAR: Life Technologies and Expression Analysis (LTEA) Assay for CFLAR gene using HepaRG (AID 2283455). The conditions noted are these: mRNA level, 48 h; actives raise or lower the signal. The method in brief:
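HepaRG cells were plated for 48 h, switched to serum-free induction medium, then exposed in duplicate for 48 h to 8 concentrations (top 100 uM, half-log steps, 0.5% DMSO). CFLAR mRNA was measured by qRT-PCR, normalized to ACTB, GAPDH and POLR2A.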

Read-out in assay [9]: Forkhead box O1 (FOXO1), FOXO1 (gene 2308)
In words: LTEA_HepaRG_FOXO1: Life Technologies and Expression Analysis (LTEA) Assay for Forkhead box O1 (FOXO1) using HepaRG (AID 2283456). Particulars: mRNA level, 48 h; actives raise or lower the signal. A digest of the protocol: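 Differentiated human HepaRG cells in serum-free induction medium were exposed in duplicate for 48 h to eight half-log concentrations (top 100 uM, 0.5% DMSO). FOXO1 mRNA was measured by TaqMan qRT-PCR, normalised to ACTB, GAPDH and POLR2A, and fitted bidirectionally against DMSO.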

Assay [10] is described as follows: CEETOX_H295R_TESTO: CeeTox H295R High-throughput Steroidogenesis Assay for Testosterone (TESTO) (AID 2283457).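 On AC50: cells exposed to chemicals for 48 h before medium collection.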 Particulars: actives raise or lower the signal. The method in brief: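 Readout: testosterone quantified by HPLC-MS/MS (C18, ESI positive) after MTBE liquid-liquid extraction of culture medium. Cells were H295R, 48 h chemical exposure per OECD 456 with modifications. Gain or loss of signal fitted relative to DMSO.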

Read-out in assay [11]: growth arrest and DNA damage 45 (GADD45A), GADD45A (gene 1647)
In words: LTEA_HepaRG_GADD45A: Life Technologies and Expression Analysis (LTEA) Assay for growth arrest and DNA damage 45 (GADD45A) using HepaRG (AID 2283458). The conditions noted are these: mRNA level, 48 h; actives raise or lower the signal. A digest of the protocol: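 Human HepaRG liver cells are treated in duplicate for 48 h with chemicals in 0.5% DMSO, highest concentration 100 uM. Expression is read by qRT-PCR and analyzed in both directions against vehicle.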

Read-out in assay [12]: Forkhead box O3 (FOXO3), FOXO3 (gene 2309)
The assay is described as follows: LTEA_HepaRG_FOXO3: Life Technologies and Expression Analysis (LTEA) Assay for Forkhead box O3 (FOXO3) using HepaRG (AID 2283459). The conditions noted are these: mRNA level, 48 h; actives raise or lower the signal. A digest of the protocol:
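Differentiated human HepaRG cells in serum-free induction medium were exposed in duplicate for 48 h to eight half-log concentrations up to 100 uM in 0.5% DMSO. FOXO3 mRNA was quantified by qRT-PCR, normalized to ACTB, GAPDH and POLR2A, with bidirectional fitting versus DMSO.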

Read-out in assay [13]: ABC Transporter (ABCB1), ABCB1 (gene 5243)
In words: LTEA_HepaRG_ABCB1: Life Technologies and Expression Analysis (LTEA) Assay for ABC Transporter (ABCB1) using HepaRG (AID 2283460). The conditions noted are these: mRNA level, 48 h; actives raise or lower the signal. A digest of the protocol:
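Differentiated human HepaRG cells, plated 48 h then switched to serum-free induction medium, were exposed in duplicate to eight half-log concentrations up to 100 uM in 0.5% DMSO for 48 h. ABCB1 mRNA was measured by TaqMan qRT-PCR, normalized to ACTB/GAPDH/POLR2A.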

Read-out in assay [14]: growth arrest and DNA damage 45 (GADD45B), GADD45B (gene 4616)
The assay is described as follows: LTEA_HepaRG_GADD45B: Life Technologies and Expression Analysis (LTEA) Assay for growth arrest and DNA damage 45 (GADD45B) using HepaRG (AID 2283461). The conditions noted are these: mRNA level, 48 h; actives raise or lower the signal. The method in brief:
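qRT-PCR read-out (Fluidigm TaqMan, housekeeping-normalized) of mRNA change in human HepaRG cells after 48 h chemical exposure; 8-point curve, top 100 uM, half-log steps, 0.5% DMSO vehicle; gain or loss fitted relative to DMSO baseline.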

Read-out in assay [15]: ABC Transporter (ABCC3), ABCC3 (gene 8714)
In words: LTEA_HepaRG_ABCC3: Life Technologies and Expression Analysis (LTEA) Assay for ABC Transporter (ABCC3) using HepaRG (AID 2283462). Particulars: mRNA level, 48 h; actives raise or lower the signal. A digest of the protocol: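 qRT-PCR read-out of ABCC3 transcript, normalized to three housekeeping genes (ACTB, GAPDH, POLR2A), after 48 h chemical exposure of human HepaRG cells. Eight half-log concentrations, highest 100 uM, in 0.5% DMSO; gain or loss fitted relative to DMSO baseline.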

Read-out in assay [16]: ABC Transporter (ABCB11), ABCB11 (gene 8647)
The assay is described as follows: LTEA_HepaRG_ABCB11: Life Technologies and Expression Analysis (LTEA) Assay for ABC Transporter (ABCB11) using HepaRG (AID 2283463). Particulars: mRNA level, 48 h; actives raise or lower the signal. A digest of the protocol: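 Differentiated human HepaRG cells were exposed for 48 h in serum-free induction medium to eight half-log concentrations up to 100 uM in 0.5% DMSO. ABCB11 mRNA was quantified by qRT-PCR, normalized to ACTB, GAPDH and POLR2A, and fitted bidirectionally versus DMSO.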

Read-out in assay [17]: ABC Transporter (ABCC2), ABCC2 (gene 1244)
The assay is described as follows: LTEA_HepaRG_ABCC2: Life Technologies and Expression Analysis (LTEA) Assay for ABC Transporter (ABCC2) using HepaRG (AID 2283464). Particulars: mRNA level, 48 h; actives raise or lower the signal. The method in brief:
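qRT-PCR (TaqMan, Fluidigm array) read-out of ABCC2 mRNA, normalized to three housekeeping genes. Differentiated HepaRG cells were treated 48 h in serum-free induction medium with 8-point half-log series from 100 uM in 0.5% DMSO; curves fitted bidirectionally relative to DMSO.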

Read-out in assay [18]: Broad substrate specificity ATP-binding cassette transporter ABCG2 (Homo sapiens) (UniProt Q9UNQ0)
In words: LTEA_HepaRG_ABCG2: Life Technologies and Expression Analysis (LTEA) Assay for ABC Transporter (ABCG2) using HepaRG (AID 2283465). The conditions noted are these: mRNA level, 48 h; actives raise or lower the signal. The method in brief: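 Differentiated HepaRG cells in serum-free induction medium were exposed for 48 h, in duplicate, to eight half-log concentrations up to 100 uM in 0.5% DMSO. ABCG2 mRNA was measured by TaqMan qRT-PCR, normalized to ACTB, GAPDH and POLR2A, and fitted bidirectionally versus DMSO.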

Read-out in assay [19]: ATP-citrate lyase (ACLY), ACLY (gene 47)
In words: LTEA_HepaRG_ACLY: Life Technologies and Expression Analysis (LTEA) Assay for ATP-citrate lyase (ACLY) using HepaRG (AID 2283466). Particulars: mRNA level, 48 h; actives raise or lower the signal. A digest of the protocol:
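Differentiated human HepaRG cells in serum-free induction medium exposed 48 h, in duplicate, to eight half-log concentrations from 100 uM top in 0.5% DMSO; ACLY mRNA measured by qRT-PCR, normalized to ACTB, GAPDH, POLR2A, fitted bidirectionally versus DMSO.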

Active and inactive are the calls of the source. How the source made its calls: active means hit-call score of the fitted dose curve at least 0.9, where 1 is the maximum; inactive means score below 0.9.

Fatty acid synthase (Homo sapiens), sequence (P49327 whole entry, looked up): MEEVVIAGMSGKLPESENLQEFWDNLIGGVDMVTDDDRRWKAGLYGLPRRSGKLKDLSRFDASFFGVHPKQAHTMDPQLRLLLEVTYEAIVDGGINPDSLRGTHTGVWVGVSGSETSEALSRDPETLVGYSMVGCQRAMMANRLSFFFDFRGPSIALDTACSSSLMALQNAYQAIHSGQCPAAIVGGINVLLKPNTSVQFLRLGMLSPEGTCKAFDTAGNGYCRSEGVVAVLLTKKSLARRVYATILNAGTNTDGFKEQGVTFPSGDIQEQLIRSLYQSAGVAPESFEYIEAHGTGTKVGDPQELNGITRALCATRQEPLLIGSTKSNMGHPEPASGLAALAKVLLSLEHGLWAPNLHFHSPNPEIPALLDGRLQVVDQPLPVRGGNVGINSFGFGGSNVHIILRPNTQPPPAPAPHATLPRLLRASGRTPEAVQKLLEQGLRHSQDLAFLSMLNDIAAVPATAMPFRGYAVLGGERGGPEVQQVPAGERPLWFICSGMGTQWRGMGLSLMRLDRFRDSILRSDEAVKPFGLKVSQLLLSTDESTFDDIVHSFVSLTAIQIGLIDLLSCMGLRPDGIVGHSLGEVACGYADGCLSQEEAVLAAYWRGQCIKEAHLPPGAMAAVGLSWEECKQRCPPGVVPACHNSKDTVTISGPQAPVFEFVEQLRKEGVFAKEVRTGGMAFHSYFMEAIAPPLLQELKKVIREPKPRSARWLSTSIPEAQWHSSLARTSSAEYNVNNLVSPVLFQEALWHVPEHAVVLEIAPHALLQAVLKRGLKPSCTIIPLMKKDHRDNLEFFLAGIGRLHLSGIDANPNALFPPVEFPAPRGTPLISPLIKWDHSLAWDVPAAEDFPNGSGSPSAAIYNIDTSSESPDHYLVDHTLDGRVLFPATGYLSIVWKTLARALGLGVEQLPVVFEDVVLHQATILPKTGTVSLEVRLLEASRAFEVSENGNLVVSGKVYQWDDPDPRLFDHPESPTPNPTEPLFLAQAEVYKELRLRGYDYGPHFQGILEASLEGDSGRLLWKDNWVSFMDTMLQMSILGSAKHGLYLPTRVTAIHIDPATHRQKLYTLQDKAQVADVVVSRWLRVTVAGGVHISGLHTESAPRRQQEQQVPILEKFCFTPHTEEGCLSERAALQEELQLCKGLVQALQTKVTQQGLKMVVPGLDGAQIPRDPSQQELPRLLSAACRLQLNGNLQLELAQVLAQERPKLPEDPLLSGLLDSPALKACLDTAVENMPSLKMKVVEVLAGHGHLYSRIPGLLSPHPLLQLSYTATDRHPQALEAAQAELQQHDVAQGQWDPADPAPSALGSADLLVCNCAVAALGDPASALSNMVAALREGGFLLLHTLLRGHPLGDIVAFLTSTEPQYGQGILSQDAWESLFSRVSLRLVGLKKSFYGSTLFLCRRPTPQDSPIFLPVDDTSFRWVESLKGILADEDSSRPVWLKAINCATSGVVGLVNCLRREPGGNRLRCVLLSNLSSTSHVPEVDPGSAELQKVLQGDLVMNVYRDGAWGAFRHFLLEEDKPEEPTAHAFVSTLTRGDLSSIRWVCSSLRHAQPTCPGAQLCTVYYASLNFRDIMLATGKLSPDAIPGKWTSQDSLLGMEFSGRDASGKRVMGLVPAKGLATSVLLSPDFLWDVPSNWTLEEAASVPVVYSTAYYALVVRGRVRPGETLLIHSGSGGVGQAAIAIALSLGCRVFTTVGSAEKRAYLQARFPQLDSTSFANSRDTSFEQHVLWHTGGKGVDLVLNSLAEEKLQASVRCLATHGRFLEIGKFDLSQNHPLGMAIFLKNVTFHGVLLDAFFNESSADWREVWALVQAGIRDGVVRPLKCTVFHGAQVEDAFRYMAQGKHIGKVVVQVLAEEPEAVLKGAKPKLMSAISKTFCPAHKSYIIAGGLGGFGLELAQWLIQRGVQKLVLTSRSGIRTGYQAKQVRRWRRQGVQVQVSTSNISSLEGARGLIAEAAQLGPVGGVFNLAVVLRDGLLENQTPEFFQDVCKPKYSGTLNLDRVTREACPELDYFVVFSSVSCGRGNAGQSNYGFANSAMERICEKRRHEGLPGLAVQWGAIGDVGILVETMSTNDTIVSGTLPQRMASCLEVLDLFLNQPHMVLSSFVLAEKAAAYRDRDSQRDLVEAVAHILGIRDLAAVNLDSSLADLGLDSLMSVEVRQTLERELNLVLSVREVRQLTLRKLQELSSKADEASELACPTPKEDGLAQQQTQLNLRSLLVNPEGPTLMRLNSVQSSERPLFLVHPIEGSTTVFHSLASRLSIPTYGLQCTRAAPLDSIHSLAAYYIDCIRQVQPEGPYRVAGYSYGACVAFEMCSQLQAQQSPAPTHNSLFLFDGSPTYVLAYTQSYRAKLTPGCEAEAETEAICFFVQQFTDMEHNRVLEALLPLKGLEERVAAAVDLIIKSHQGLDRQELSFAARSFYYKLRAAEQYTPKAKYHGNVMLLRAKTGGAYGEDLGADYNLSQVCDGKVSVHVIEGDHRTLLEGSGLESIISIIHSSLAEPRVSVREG
Broad substrate specificity ATP-binding cassette transporter ABCG2 (Homo sapiens), sequence (Q9UNQ0 whole entry, looked up): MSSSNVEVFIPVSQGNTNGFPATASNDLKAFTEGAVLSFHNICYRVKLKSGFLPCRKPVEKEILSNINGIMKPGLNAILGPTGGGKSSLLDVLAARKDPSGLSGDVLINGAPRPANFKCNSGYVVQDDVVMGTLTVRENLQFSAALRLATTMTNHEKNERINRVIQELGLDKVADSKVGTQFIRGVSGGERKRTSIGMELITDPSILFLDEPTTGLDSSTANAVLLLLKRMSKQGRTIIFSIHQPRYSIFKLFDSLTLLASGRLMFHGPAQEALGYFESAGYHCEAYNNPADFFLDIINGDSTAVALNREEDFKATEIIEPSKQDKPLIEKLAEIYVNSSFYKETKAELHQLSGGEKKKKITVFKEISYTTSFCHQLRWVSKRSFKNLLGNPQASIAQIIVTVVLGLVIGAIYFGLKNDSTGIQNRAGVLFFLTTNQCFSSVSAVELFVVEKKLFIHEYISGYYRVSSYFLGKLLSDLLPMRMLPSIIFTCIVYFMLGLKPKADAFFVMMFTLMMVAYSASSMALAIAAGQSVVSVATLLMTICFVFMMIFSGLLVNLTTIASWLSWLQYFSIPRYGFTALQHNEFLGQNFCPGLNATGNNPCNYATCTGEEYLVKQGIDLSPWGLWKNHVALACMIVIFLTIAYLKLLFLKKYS

With `Cc1nc(-c2ccc3c(c2)CCN(CCC2CCC(NC(=O)/C=C/c4ccc(F)cc4)CC2)CC3)no1` (stereo not drawn), the compound was classed as inactive in assay [1], in assay [2], in assay [3], in [4], in [5] and in [6]. Further, the compound was called inactive in assay [8], in assay [9], in assay [11], in assay [12], in [13] and in [14]. The call in assay [15], in [16], in assay [17], in [18] and in [19] was inactive. In addition, the AC50 (as a rule, the midpoint of the concentration-response curve, whichever way the signal moves) in assay [7] was 23.2 µM (active); in assay [10], 0.248 µM (active).
For `COc1ccc(S(=O)(=O)N2C(=O)[C@@](c3ccccc3OC)(N3C[C@H](O)C[C@H]3C(=O)N(C)C)c3cc(Cl)ccc32)c(OC)c1`, the outcome in assay [1], in assay [3], in [7], in [10], in assay [12] and in assay [13] was inactive. In addition, in assay [14], the result was inactive. Also, the AC50 was 22.7 µM (active) in assay [2]; 84.9 µM (active) in assay [4]; 23.7 µM (active) in assay [5]; 43.3 µM (active) in assay [6]; 35.9 µM (active) in assay [9]; 87.9 µM (active) in assay [11]. Also, the AC50 was 50 µM (active) in [15]; 14.9 µM (active) in assay [16]; 31.4 µM (active) in assay [17]; 11.7 µM (active) in assay [18]; 90.5 µM (active) in assay [19].
`CC=Cc1ccc(O)c(OC)c1`: the compound was classed as inactive in assay [1], in [2], in [3], in assay [4], in assay [5] and in assay [6]. Further, the call in assay [8], in [9], in assay [11], in [12], in [13] and in assay [14] was inactive. Moreover, the call in assay [15], in assay [18] and in assay [19] was inactive. Moreover, in [7], the AC50 was 50 µM (active).

The record behind these values is PubChem BioAssay (EPA / NIEHS).
